# ChEMBL document CHEMBL4513216, “Probing the Open Global Health Chemical Diversity Library for Multistage-Active Starting Points for Next-Generation Antimalarials” (ACS Infect Dis, 2020)
# Out of some 69,000 compounds screened, about 8,600 (12%) showed an effect of 50% or more. Only a selection was taken, and strong results are over-represented in it overall.
# Test system: Plasmodium berghei
# Test: Screen against P. berghei liver stage (PbLuc), transformed with Luciferase, at 10uM
# Type: functional, HepG2
# Conditions: tested at 10 uM
row,SMILES,INHIBITION
1,Cc1cc(C)nc(Nc2ccc(C3CCCCN3)cn2)n1 (stereo not drawn),-0.232%
2,CC(C)N(C)CCNC(=O)N1CCN(Cc2ccon2)CC1,-0.514%
3,CN(C)CCN1C(=O)CCC12CCN(Cc1cccs1)CC2,29.7%
4,O=C(c1cc2c(s1)CCC2)N1CCC(c2cnccn2)CC1,28.5%
5,CCNC(=O)c1ccc(NC(=O)N(C)Cc2cc(C)on2)cc1,-41.4%
6,Cc1ncc(CNC(=O)NCc2c(F)cccc2OC(F)F)s1,10.7%
7,COc1cc2c(cc1OC)C(=O)C(Sc1nncn1C)C2 (stereo not drawn),6.67%
8,Cc1oncc1C(=O)N1CCOCC2(CCN(c3ccccn3)C2)C1 (stereo not drawn),45.1%
9,CC1COCCN1Cc1nc(-c2cccc(C(F)(F)F)c2)no1 (stereo not drawn),9.54%
10,CC(CN1CCCCCC1)NCc1nncn1C1CCCCC1 (stereo not drawn),75.4%
11,Cc1occc(=O)c1OCc1noc(C(=O)NC(C)C)n1,42.8%
12,O=c1[nH]nc2c(S(=O)(=O)N3CCCCCC3)cccn12,-15.2%
13,COc1cc(N2CCC(c3nccn3CCCN(C)C)CC2)nc(N)n1,-10.9%
14,CC(C)NC(=O)CC1COC2(CCN(Cc3cccnc3)CC2)C1 (stereo not drawn),13.7%
15,CNC(=O)COC(=O)c1cccc(-n2ccc(C(F)(F)F)n2)c1,40.6%
16,COc1ccc(OC)c(Sc2ncccc2C(=O)NCC2CC2)c1,23.3%
17,Cn1nnnc1SCCC(=O)NCC1Cc2ccccc2O1 (stereo not drawn),-0.554%
18,Nc1cccnc1N1CCC(C(F)(F)F)CC1,-22.5%
19,Cc1nn(C(C)C)c2cn(CC(=O)NC3CCSCC3)nc12,-3.83%
20,CC(=O)N1CCC2(C1)c1ccccc1S(=O)(=O)N2CCC(C)C (stereo not drawn),-61.6%
21,Cc1ccc(CN2C[C@H]3CN(Cc4ccccc4Cl)CCN3C2=O)cc1,-45.5%
22,Cc1cc(C)nc(CN(C)C(=O)C(c2cccnc2)N2CCCC2)c1 (stereo not drawn),61.9%
23,Cc1cccc(CN2CCc3ncnc(N4CCN(C)CC4)c3CC2)n1,-110%
24,O=c1[nH]c(-c2ccccc2)nc2c1CCN(S(=O)(=O)N1CCCC1)C2,9%
25,NC(=O)c1cccc(NC(=O)CSc2ccc3c(c2)CCC3)c1,40.6%
26,O=C(c1csc(-c2ccc(C(F)(F)F)cc2)n1)N1CCCNCC1,62.1%
27,Cn1nnc2c1C(COCc1cccnc1)CN(Cc1ccoc1)C2 (stereo not drawn),29.4%

row,SMILES,INHIBITION
1,O=c1[nH][nH]cc1-c1ccnc(NCCc2ccc(F)cc2)n1,20.4%
2,N#Cc1ccc(S(=O)(=O)NC(=O)C2CC(c3ccccc3)=NO2)cc1 (stereo not drawn),6.09%
3,O=C1NCC2(CCCN(C(=O)c3csc(-c4cccs4)n3)C2)O1 (stereo not drawn),22%
4,CCOCC(O)CN1CCN(C(=O)c2cccc(OC)c2)CC1 (stereo not drawn),-33.7%
5,CCn1nc(C)cc1NC(=O)CCn1nc(C)c2ccccc21,20.9%
6,CCN1C(=O)CCCC12CCCN(C(=O)c1ccncc1F)C2 (stereo not drawn),51.4%
7,COc1cc(S(=O)(=O)N2CCc3ccc(F)cc32)cc(C(=O)O)c1OC,42.9%
8,CCC(=O)N1CCC2(CC1)C(c1cccnc1)CC(=O)N2CCOC (stereo not drawn),59.3%
9,CNC(=O)[C@@H](c1ccccc1F)N1CCC[C@H]1C(=O)NC1CCCC1,-49.3%
10,Cc1c(CN2CCc3nc4sccc4c(=O)n3CC2)cnn1C,-12.4%
11,Cc1ccc(-c2ncc(C(=O)NCCNC(=O)C3CC3)s2)c(C)c1,-91.8%
12,CCC(CO)N(Cc1cccs1)C(=O)Cc1ccncc1 (stereo not drawn),41.4%
13,CC(C)Oc1ncc(C(=O)N2CCC(N(C)C)CC2)cc1Cl,26.6%
14,CN(CCCN1CCCCCC1)C(=O)c1ccccc1NCC(=O)O,14.9%
15,CN(C)CC1(O)CCN(C(=O)Cc2ccc3c(c2)CCC3)C1 (stereo not drawn),19.5%
16,O=C(Cc1cccnc1)N1CCCC2(CCN(CC3CCOCC3)C2)C1 (stereo not drawn),18.5%
17,Cc1cc2nc(C(C)C)cc(N(C)CC3CCCN3C)n2n1 (stereo not drawn),33%
18,Cc1nn(-c2ccccc2)nc1C(=O)NCC(c1ccco1)N(C)C (stereo not drawn),8.48%
19,CCOC1(C)C(=O)c2ccccc2N1Nc1ccccc1C(=O)CC (stereo not drawn),67.3%
20,Cc1ccc(CN[C@@H]2CO[C@H](CNS(=O)(=O)c3ccccc3)[C@H]2O)cc1,27.5%
21,NC(=O)c1cc2c(nc1N)CCN(C(=O)C1CCCCC1)C2,62.9%
22,CCS(=O)(=O)N(C)C1CCN(c2cccc(F)c2C(C)=O)CC1,-9.35%
23,Cc1ccc(NC(=O)Cc2cnc3n(C)c(=O)[nH]c(=O)n23)cc1,0.207%
24,Cc1nccn1C1CCCN(C(=O)c2cccc(Cn3ccnc3)c2)C1 (stereo not drawn),-6.14%
25,O=C1NCCN1C1CCN(Cc2coc(-c3ccc(F)cc3)n2)CC1,52.5%
26,COc1cccc(CN2CC[C@H](c3nnc(C)o3)C2)c1,-30%
